{"source": "PubChem BioAssay AID493012", "about": "(Sanford-Burnham Center for Chemical Genomics, 2011)", "note": "Out of some 330,000 compounds screened, about 930 (0.28%) were called active. This excerpt belongs to a sample that is enriched for actives. A number with no mark means an inactive call.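 The calls were made as follows: active = inhibition of at least 40% at 20 µM, with no more than 30% in the related APOBEC3A deaminase screen; inactive = the rest.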"}
{"target": "DNA dC->dU-editing enzyme APOBEC-3G (Homo sapiens) (UniProt Q9HC16)", "sequence (Q9HC16 whole entry, looked up)": "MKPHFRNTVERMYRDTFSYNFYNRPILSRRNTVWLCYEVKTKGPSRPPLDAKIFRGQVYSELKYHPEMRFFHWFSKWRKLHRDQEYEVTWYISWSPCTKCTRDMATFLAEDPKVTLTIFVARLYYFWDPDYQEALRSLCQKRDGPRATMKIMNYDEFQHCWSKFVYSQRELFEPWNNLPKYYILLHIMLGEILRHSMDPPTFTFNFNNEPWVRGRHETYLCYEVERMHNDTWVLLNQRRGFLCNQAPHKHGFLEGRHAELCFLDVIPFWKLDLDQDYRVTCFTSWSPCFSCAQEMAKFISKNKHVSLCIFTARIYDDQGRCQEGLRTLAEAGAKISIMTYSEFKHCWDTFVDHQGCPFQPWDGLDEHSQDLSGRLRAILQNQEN", "test": "APOBEC3G DNA deaminase inhibitors, primary screen, biochemical, fluorescence, single-stranded DNA substrate, uHTS (AID 493012);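 also: plate controls were DMSO wells with A3G for no effect and wells lacking A3G enzyme for full effect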", "details": "recombinant A3G, ssDNA deamination FAM/TAMRA fluorescence; at 20 µM; active compounds read high"}
{"smiles": "Cc1cc(-c2n[nH]c(=S)n2-c2ccc(C)c(C)c2)no1", "inhibition": "45.2% (active)"}
{"smiles": "Cc1ccc(Sc2ccncc2S(N)(=O)=O)cc1", "inhibition": "-12.3%"}
{"smiles": "Cc1ccc(S(=O)(=O)N(C)CC(=O)NCCc2c[nH]c3ccccc23)cc1", "inhibition": "49.6% (active)"}
{"smiles": "Cc1cc(C)n(C(=O)c2ccc(C)c(S(=O)(=O)N3CCOCC3)c2)n1", "inhibition": "0.652%"}
{"smiles": "O=c1[nH]c2ccccc2n2c(-c3ccccc3)nnc12", "inhibition": "83.4% (active)"}
{"smiles": "FC(F)(F)C1CCCN(c2nsc3ccccc23)C1", "note": "(configuration not stated)", "inhibition": "72.5% (active)"}
{"smiles": "CCN(CC)C(=O)CSC(Nc1cccc(F)c1)=C(C#N)C#N", "inhibition": "-2.9%"}
{"smiles": "COC(=O)c1ccc2c(=O)n(CCN3CCOCC3)c(SCC(=O)Nc3cccc(OC)c3)nc2c1", "inhibition": "-3.78%"}
{"smiles": "Cc1cc(-c2n[nH]c(=S)n2/N=C/c2ccco2)n[nH]1", "inhibition": "44.7% (active)"}
{"smiles": "O=C(COc1cc(Cl)c(Cl)cc1Cl)NC(=O)NC1CCCC1", "inhibition": "-1.68%"}
{"smiles": "CCC(=O)Nc1ccccc1C(=O)N1CCN(Cc2ccccc2)CC1", "inhibition": "-6.48%"}
{"smiles": "COc1ccc(OCc2n[nH]c(=S)n2N)cc1", "inhibition": "59.6% (active)"}
{"smiles": "Nc1nonc1-n1nnc(C(=O)N/N=C/c2ccc(Cl)cc2)c1-c1ccc2c(c1)OCO2", "inhibition": "1.23%"}
{"smiles": "COC(=O)COc1ccc(C2NC(=O)NC(C)=C2C(=O)NCc2ccccc2)cc1OC", "note": "(configuration not stated)", "inhibition": "-1.01%"}
{"smiles": "CCOC(=O)C(Sc1ncc(C#N)c(N)n1)C(C)C", "note": "(configuration not stated)", "inhibition": "1.62%"}
{"smiles": "COc1cc(C(=O)Nc2ncccc2C)ccc1OCC(=O)N1CCOCC1", "inhibition": "-6.99%"}
{"smiles": "S=c1[nH]ccn1-c1ccc(Cl)cc1", "inhibition": "69.9% (active)"}
{"smiles": "CCC(CC)c1nnc(NC(=O)C2CCN(C(=O)c3ccco3)CC2)s1", "inhibition": "43.5% (active)"}
{"smiles": "COc1ccccc1OCC(=O)Nc1c2c(nn1-c1ccc(F)cc1)CS(=O)(=O)C2", "inhibition": "-3.56%"}
{"smiles": "COc1ccc(O)c(C(=O)c2cnc3c(c2)c(-c2ccc(F)cc2)c(C#N)c(=O)n3C)c1", "inhibition": "-3.05%"}
{"smiles": "CN(C)c1nc(NN)nc(Nc2ccc(F)cc2)n1", "inhibition": "-0.168%"}
{"smiles": "COc1ccc(CNC(=O)C2CCN(C(=O)c3ccco3)CC2)cc1", "inhibition": "-11.5%"}
{"smiles": "COc1ccc(C2CC(c3ccc([N+](=O)[O-])cc3)=NN2C(C)=O)cc1", "note": "(configuration not stated)", "inhibition": "1.76%"}
{"smiles": "CC(C)C1Nc2c(C(=O)O)cccc2C(Nc2ccccc2C(=O)O)C1(C)C", "note": "(configuration not stated)", "inhibition": "3.35%"}
{"smiles": "O=C(CCn1c(=O)oc2ccccc21)Nc1ccon1", "inhibition": "-6.36%"}
{"smiles": "C=C(C)C(=O)Nc1cccc(C2=NOC3(C2)C[C@H](C(N)=O)N(C(=O)C(c2ccccc2)c2ccccc2)C3)c1", "note": "(some centres not stated)", "inhibition": "53.1% (active)"}
{"smiles": "O=C(Nc1ccc(-c2ccc3nncn3n2)cc1)C1CCCCC1", "inhibition": "-1.63%"}
{"smiles": "CC(C)CCNC(=O)C1CCC(CNc2c(N3CCC(C)CC3)c(=O)c2=O)CC1", "note": "(configuration not stated)", "inhibition": "-1.82%"}
{"smiles": "C/C(=C(\\C#N)C(=O)NCCCN1CCOCC1)N(C)C", "inhibition": "-7.59%"}
{"smiles": "COc1ccc(CCNC(=O)CS(=O)(=O)Cc2nc(-c3ccc(C)cc3)oc2C)cc1OC", "inhibition": "-6.41%"}
{"smiles": "Cc1ccc([N+](=O)[O-])c(OCCCNCC(C)O)c1", "note": "(configuration not stated)", "inhibition": "-8.53%"}
{"smiles": "CN(c1ccccc1)S(=O)(=O)c1ccc(Cl)c(C(=O)NCCc2c[nH]c3ccccc23)c1", "inhibition": "-7.53%"}
{"smiles": "COC(=O)c1c(C)c(C)nc(N)c1C#N", "inhibition": "-1.41%"}
{"smiles": "CCC(C)(C)NC(=O)C1c2ccccc2Oc2ccccc21", "inhibition": "-0.78%"}
{"smiles": "CCOC(=O)c1sc(=S)n2c1[nH]c(=O)c1ccc(C(=O)OC)cc12", "inhibition": "41.3% (active)"}
{"smiles": "N#CCC(=O)Nc1ccc(C(=O)OCC(=O)Nc2sc3c(c2C#N)CCCC3)cc1", "inhibition": "-9.04%"}
{"smiles": "COc1ccc(NC(=O)c2sc(N3CCOCC3)nc2-c2ccccc2)c(OC)c1", "inhibition": "-6.69%"}
{"smiles": "S=c1[nH]nc(-c2ccncc2)n1/N=C/c1ccccc1Cl", "inhibition": "73.5% (active)"}
{"smiles": "O=C(Cc1ccc(Br)cc1)NCCc1ccccc1", "inhibition": "-5.45%"}
{"smiles": "COc1ccc(C(=O)CC(=O)C(=O)Nc2cc([N+](=O)[O-])ccc2OC)cc1", "inhibition": "-6.63%"}
{"smiles": "CCn1cc(C(=O)N2CC(C)CC(C)C2)c(=O)c2cc(S(=O)(=O)N3CCCC3)ccc21", "note": "(configuration not stated)", "inhibition": "-1.06%"}
{"smiles": "COc1cccc(NC(=O)N2CCCC2C(=O)NC2CCCCC2)c1", "note": "(configuration not stated)", "inhibition": "-7.25%"}
{"smiles": "CCNC(=O)CC1C(=O)N(c2ccc(F)cc2)C(=O)N1CCc1sccc1C", "note": "(configuration not stated)", "inhibition": "-6.98%"}
{"smiles": "CC(CN1CCCCC1)OC(=O)c1ccccc1Cl", "note": "(configuration not stated)", "inhibition": "-6.81%"}
{"smiles": "COc1ccc(C2(C)ON(c3ccccc3C(F)(F)F)C2=O)cc1", "note": "(configuration not stated)", "inhibition": "-6.81%"}
{"smiles": "COC(=O)c1sccc1NC(=O)CC1C(=O)NCCN1C(=O)Nc1ccc(F)cc1F", "note": "(configuration not stated)", "inhibition": "-4.83%"}
{"smiles": "COC(=O)c1cccc(NC(=O)c2cccc(N3C(=O)CCC3=O)c2)c1", "inhibition": "-9.31%"}
{"smiles": "COc1cc(/C=C/C(=O)OCC(=O)N2CCOCC2)ccc1OCC#N", "inhibition": "-3.2%"}
{"smiles": "Cn1cccc1C(=O)NC(=O)COC(=O)Cc1coc2ccc3ccccc3c12", "inhibition": "-8.11%"}
{"smiles": "COc1ccc2c(C)cc3nnnn3c2c1", "inhibition": "-2.56%"}
{"smiles": "Cc1ccc(C)c(N2CCN(C(=O)CCc3nc(-c4cccc(C(F)(F)F)c4)no3)CC2)c1", "inhibition": "2.36%"}
{"smiles": "COCCn1c(CN2CCC(Cc3ccccc3)CC2)nc2c1c(=O)n(C)c(=O)n2C", "inhibition": "-4.86%"}
{"smiles": "Cc1ccnc(-n2sc3ccccc3c2=O)n1", "inhibition": "87% (active)"}
{"smiles": "Cc1ccc(-n2c(N)c(C(=O)N3CCOCC3)sc2=S)c(C)c1", "inhibition": "10.5%"}
{"smiles": "Brc1ccc(C2CC(c3ccccc3)=Nc3ccccc3N2)cc1", "note": "(configuration not stated)", "inhibition": "-3.13%"}
{"smiles": "COc1cccc(NC(=O)CSc2nnc(C3CCCCC3)n2N)c1", "inhibition": "-9.04%"}
{"smiles": "Cc1nc([N+](=O)[O-])nn1C12CC3CC(CC(Br)(C3)C1)C2", "inhibition": "59.1% (active)"}
{"smiles": "Cc1ccc(N2C(=O)CC(Sc3ncn[nH]3)C2=O)cc1", "note": "(configuration not stated)", "inhibition": "28%"}
{"smiles": "CNC(=O)c1sc(Nc2ccc(OCc3ccccc3)cc2)nc1C", "inhibition": "-1.98%"}
{"smiles": "COc1ccc(-c2nc(SCC(=O)N3CCCC3)n[nH]2)cc1", "inhibition": "-17.7%"}
{"smiles": "CCN(CC)S(=O)(=O)c1cccc(-c2n[nH]c(=S)n2/N=C/c2ccc(C(=O)OC)cc2)c1", "inhibition": "-5.7%"}
{"smiles": "CCn1c(CNS(=O)(=O)c2ccc(Cl)cc2)n[nH]c1=S", "inhibition": "30.3%"}
{"smiles": "S=c1[nH]nc(-c2ccco2)n1/N=C/c1ccccc1", "inhibition": "44.3% (active)"}
{"smiles": "COC(=O)c1cccc(-n2[nH]nnc2=S)c1", "inhibition": "59% (active)"}
{"smiles": "COc1ccc(Cn2c(=O)sc3ccccc32)cc1OC", "inhibition": "-9.67%"}
{"smiles": "Cc1ccccc1-n1cc(CNC(=O)C2CCC(=O)N(C3CC3)C2)cn1", "note": "(configuration not stated)", "inhibition": "-4.71%"}
{"smiles": "COC(=O)c1c(C)[nH]c(C)c1-c1ccc([N+](=O)[O-])cc1", "inhibition": "-8.28%"}
{"smiles": "CC(C(=O)O)n1cnc2sc3c(c2c1=O)CCCC3", "note": "(configuration not stated)", "inhibition": "-3.08%"}
{"smiles": "Cc1ccc(C)c(S(=O)(=O)Nc2cc(C)on2)c1", "inhibition": "-6.75%"}
{"smiles": "S=c1[nH]cc(-c2ccc(Cl)cc2)n1-c1ccccc1", "inhibition": "-4.18%"}
{"smiles": "CCCCCCCCn1c2c(c(=N)c3c1CCC3)CCCC2", "inhibition": "-6.25%"}
{"smiles": "Cc1ccc(NC(=O)CN(C)C(=O)c2ccc(Cl)c(S(=O)(=O)NCc3ccco3)c2)cc1", "inhibition": "-5.2%"}
{"smiles": "O=S(=O)(N/N=C\\c1cccn1-c1ccccc1)c1ccc2ccccc2c1", "inhibition": "-6.33%"}
{"smiles": "O=C(CSc1ncccn1)NCCc1ccccc1", "inhibition": "-0.062%"}
{"smiles": "COc1ccc(-n2nc(C(=O)NCC(=O)Nc3cccc(C)n3)c3ccccc3c2=O)cc1", "inhibition": "-3.64%"}
{"smiles": "COc1ccc(N2C(=O)CC(SC(C)C)C2=O)cc1", "note": "(configuration not stated)", "inhibition": "-8.49%"}
{"smiles": "CCn1cc(C(=O)NCC(=O)NC(C)(C)CO)c(=O)c2cc3c(cc21)OCO3", "inhibition": "5.44%"}
{"smiles": "CCOc1ccc(CN2CCN(Cc3ccc4cc(F)ccc4n3)CC2CCO)cc1", "note": "(configuration not stated)", "inhibition": "-8.75%"}
{"smiles": "CCCCn1c(N)c(N(CCOC)C(=O)c2sc3ccccc3c2Cl)c(=O)[nH]c1=O", "inhibition": "-7.98%"}
{"smiles": "COc1ccc2[nH]c(=S)cc(C)c2c1", "inhibition": "45.8% (active)"}
{"smiles": "CCCNC(=S)N1CCC(NC(=O)C23CC4CC(CC(C4)C2)C3)CC1", "inhibition": "-5.11%"}
{"smiles": "S=c1[nH]nc(NCCc2ccccc2)s1", "inhibition": "43.1% (active)"}
{"smiles": "O=C(CN1CCCCC1)Nc1ccccc1C(=O)NC1CC1", "inhibition": "-5.07%"}
{"smiles": "COc1cccc(NC(=O)c2nn(C34CC5CC(CC(C5)C3)C4)cc2[N+](=O)[O-])c1", "inhibition": "0.433%"}
{"smiles": "Cn1c(N)cc(-c2ccc(F)cc2)c(C#N)c1=O", "inhibition": "-8.38%"}
{"smiles": "N=c1c2c3c(sc2ncn1CCCN1CCOCC1)CCCCC3", "inhibition": "2.15%"}
{"smiles": "O=c1cnnc(Nc2ccccc2)[nH]1", "inhibition": "-1.93%"}
{"smiles": "COc1ccc(CNC(=O)C(=O)N2CCC3(CC2)OCCN3S(=O)(=O)c2ccc(C)cc2)cc1", "inhibition": "-5.73%"}
{"smiles": "CC(=O)Nc1ccc(S(=O)(=O)Nc2ccc(N3CCCCC3)cc2)cc1", "inhibition": "-1.93%"}
{"smiles": "COc1cc(C(=S)N2CCOCC2)ccc1O", "inhibition": "-1.79%"}
{"smiles": "Fc1ccc(/C=N/n2c(COc3ccccc3)n[nH]c2=S)cc1", "inhibition": "13.5%"}
{"smiles": "CCOC(=O)C(C)Sc1nnc(CSc2nc3nc(C)cc(C)n3n2)o1", "note": "(configuration not stated)", "inhibition": "-3.96%"}
